D1 agonist = activates the human D1 dopamine receptor; HEK293 T-REx D1 cells, calcium flux, agonist mode; activation, % at 2 µM; 1% of 360,000 active; AID 504660; in the data active = activation above about 30%; also: 0% is about no effect
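Inducible HEK293 T-REx D1 cells, force-coupled to calcium signalling, were plated at 4000 cells/well with tetracycline and held overnight at 30 C. After no-wash calcium dye loading, compound-evoked calcium rise over 180 s flagged agonists.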
D1 antag = human D1 dopamine receptor antagonism; HEK293 TREx D1 cells, calcium flux, dopamine EC80; active compounds read low; 3.2% of 360,000 active; activity change, negative = inhibition, % at 10 µM; in the data active = activity change below about -30%; also: % is scaled to controls: 0 for no effect and ±100 for the full control effect
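HEK293 T-REx cells expressing inducible, force-coupled D1 receptor; no-wash Ca dye, 30–90 min RT. Cmpd → 180 s read at 1 Hz → EC80 DA → 180 s read.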
TRPV1 agonist = agonists of human vanilloid receptor 1 (TRPV1); activation, % at 8.33 µM; TRPV1-expressing cells, Fluo-8 calcium influx, agonist mode; Q8NER1; AID 540275; 0.19% of 320,000 active; in the data active = activation above about 80%; inconclusive = between about 30% and that limit; also: 0% is about no effect
Target sequence (Q8NER1 whole entry, looked up): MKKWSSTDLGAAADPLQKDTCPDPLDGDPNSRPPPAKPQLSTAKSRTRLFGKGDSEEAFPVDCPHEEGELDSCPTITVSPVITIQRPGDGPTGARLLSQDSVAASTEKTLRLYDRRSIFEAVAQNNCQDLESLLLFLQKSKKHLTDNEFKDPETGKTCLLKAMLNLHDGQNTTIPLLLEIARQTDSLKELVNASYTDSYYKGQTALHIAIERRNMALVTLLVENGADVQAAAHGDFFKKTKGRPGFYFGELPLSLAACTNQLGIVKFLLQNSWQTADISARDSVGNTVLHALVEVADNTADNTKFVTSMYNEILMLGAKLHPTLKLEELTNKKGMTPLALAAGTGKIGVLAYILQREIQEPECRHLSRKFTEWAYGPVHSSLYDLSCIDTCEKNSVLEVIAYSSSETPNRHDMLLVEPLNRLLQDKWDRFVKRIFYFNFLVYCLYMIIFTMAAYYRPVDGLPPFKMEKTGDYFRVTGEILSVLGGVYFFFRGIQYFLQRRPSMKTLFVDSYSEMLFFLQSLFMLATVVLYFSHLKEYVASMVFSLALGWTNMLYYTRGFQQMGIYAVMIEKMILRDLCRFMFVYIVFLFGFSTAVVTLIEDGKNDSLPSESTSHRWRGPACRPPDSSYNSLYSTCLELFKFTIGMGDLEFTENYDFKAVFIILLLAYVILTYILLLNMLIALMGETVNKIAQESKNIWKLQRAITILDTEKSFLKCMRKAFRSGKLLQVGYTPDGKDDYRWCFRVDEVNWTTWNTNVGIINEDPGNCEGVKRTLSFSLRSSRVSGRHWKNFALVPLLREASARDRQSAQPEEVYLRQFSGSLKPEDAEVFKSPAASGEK
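Cells expressing TRPV1 were dye-loaded with Fluo-8 and read kinetically: 10 s baseline, 3 min after compound (agonist portion), then 2 min after EC20 capsaicin (allosteric enhancer portion). Calcium-bound dye fluorescence at 480/520 nm.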
TRPV1 PAM = human TRPV1 potentiation | potentiation, % at 8.33 µM | AID 540277 | TRPV1-expressing cells, Fluo-8 calcium influx, capsaicin EC20 potentiation | 0.02% of 320,000 active; in the data active = potentiation above about 80%; inconclusive = between about 30% and that limit; also: 0% is about no effect
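Fluo-8 calcium influx in TRPV1-expressing cells, kinetic read (ex 480/em 520 nm). Compound added and read 3 min for agonist activity, followed by capsaicin at EC20 final and 2 min further read for enhancement.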
D1 PAM = enhances dopamine response at the human D1 receptor. P21728. HEK293 TREx D1 cells, calcium flux, dopamine EC20 potentiation. potentiation, % at 10 µM. 0.036% of 360,000 active. AID 504651; in the data active = potentiation above about 30%; also: 0% is about no effect
* = called active by the depositor; ? = inconclusive; . = no result shown; ! = a repeat was not active. Rows were chosen to be rich in hits. Some 4.2% of all compounds tested hit in one or more screens of this group.

SMILES | D1 agonist | D1 antag | TRPV1 agonist | TRPV1 PAM | D1 PAM
COc1ccc(CC(=O)N2CCN(c3cccc(Cl)c3)CC2)cc1OC | 9.0 | -24.1 | 97.6* | -16.3 | 1.0
Cc1ccc(NC(=O)CN(C)C(=O)Cn2ccsc2=N)cc1 | 2.6 | -2.3 | -1.9 | -0.5 | -0.9
O=C(NCc1cccs1)c1ccc(Cn2c(SCc3cccc(F)c3)nc3cccnc32)cc1 | 2.9 | 5.9 | . | . | -2.0
CCC(C(=O)NC1CCCCC1)n1nc(C)c2sc3ccccc3c2c1=O (stereo unspecified) | 1.2 | -17.1 | . | . | 0.1
CCOc1ccccc1NC(=O)c1ccc2c(Cl)c3c(nc2c1)CCCC3 | -0.4 | 1.6 | . | . | 5.0
Cc1ccc(Cl)cc1NC(=O)C1CCN(c2nc3ccccc3n3cccc23)CC1 | -0.5 | 6.5 | . | . | -2.3
CC1=C(C(=O)NC2CCCc3c2cnn3-c2cccc(C)c2C)OCCO1 (stereo unspecified) | 17.7 | -15.0 | 15.6 | -2.1 | -7.6
CCOc1ccc(-n2nc3ccc(NC(=O)COc4ccccc4C)cc3n2)cc1 | 2.2 | 0.7 | . | . | -1.8
O=C(CN1C2CCCC1CC(NC(=O)c1ccccc1)C2)Nc1ccccc1 (stereo unspecified) | 8.9 | -53.3* | -1.9 | 6.4 | -3.6
Cc1oc(-c2cccc(Cl)c2)nc1CS(=O)(=O)CC(=O)NCCN1CCOCC1 | 1.8 | -33.4* | 3.7 | 12.2 | -0.7
COc1ccc(NC2CCCN(C(=O)CCc3scnc3C)C2)cc1 (stereo unspecified) | 0.5 | 1.1 | 7.6 | -13.0 | 2.4
COc1cccc(OCc2cc(C(=O)N3CCC(c4ccncc4)CC3)no2)c1 | 14.0 | -36.3* | ? | -17.6 | -11.4
O=C(Nc1ccccn1)NC1CCS(=O)(=O)C1 (stereo unspecified) | 0.7 | -33.8* | 2.4 | -7.1 | -2.7
COc1ccc(NC(=O)CN2CCC(C(N)=O)(N3CCCCC3)CC2)c(OC)c1 | -0.2 | -37.2* | ? | 4.9 | -7.8
COc1cccc(CNC(=O)c2[nH]c3cc(C)ccc3c2Sc2ccccc2)c1 | -0.1 | -10.1 | . | . | 2.8
CN1CCN(C(=O)CSc2ccc(C(F)(F)F)cc2[N+](=O)[O-])CC1 | 4.0 | -65.2* | 5.1 | -3.3 | -10.1
CC1C(=O)N2CCCc3cc(S(=O)(=O)N4CCN(c5ccc(F)cc5)CC4)cc1c32 (stereo unspecified) | 3.0 | -46.1* | 6.6 | 6.1 | 11.8
CC1(C)NC(=O)N(CC(O)COc2cc3ccccc3cc2C(=O)N2CCCCC2)C1=O (stereo unspecified) | 0.0 | 16.3 | -4.3 | -11.9 | 1.8
O=[S+]([O-])(c1ccc2c(c1)OCCO2)N1CCN([S+](=O)([O-])c2c(F)cc(F)cc2Br)CC1 | 0.7 | -10.5 | . | . | -0.4
O=C(Cc1c(F)cccc1Cl)NCCN1CCOCC1 | 3.0 | -7.4 | -3.1 | 1.0 | 3.5
Cc1cc2c(s1)c1cnn(Cc3ccc(C)c(F)c3F)c(=O)c1n2C | 1.4 | 5.2 | . | . | -6.6
CN(c1ccccc1)S(=O)(=O)c1ccc(Cl)c(C(=O)Nc2ccc(-c3nc4ccccc4[nH]3)cc2)c1 | 5.2 | -30.4* | -2.0 | -7.4 | -10.4
O=C(Nc1cccc(-c2nc3cccnc3s2)c1)c1cccc(Br)c1 | -0.9 | 11.2 | . | . | -1.3
CC(=O)N1c2ccccc2C2(C)C(C1(C)C)C2(Cl)Cl (stereo unspecified) | 207.1* | 5.3 | 3.8 | -5.7 | 20.9
Cc1oc2cc3oc(=O)c(CCC(=O)NCCc4ccccc4F)c(C)c3cc2c1C | 0.8 | -6.6 | . | . | 1.1
SMILES | D1 agonist | D1 antag | TRPV1 agonist | TRPV1 PAM | D1 PAM
Cc1ccc(/C=C/c2onc(C)c2S(=O)(=O)N2CCC(C(=O)Nc3ccc(C)c(N(C)C)c3)CC2)cc1 | 3.9 | -12.9 | . | . | -3.2
COc1ccc(OC)c(-n2c(=O)[nH]c3cc(C(=O)NCCc4ccc(OC)c(OC)c4)ccc3c2=O)c1 | -0.1 | -7.1 | . | . | -0.5
N#Cc1ccc(/C=C\c2nccc3c2[nH]c2ccccc23)cc1 | 2.3 | -22.9 | 90.1* | -1.8 | -4.2
CCOC(=O)C1CCN(C(c2cccc(F)c2)c2c(O)cc(C)n(Cc3ccco3)c2=O)CC1 (stereo unspecified) | 2.4 | -7.1 | . | . | -3.6
CCOC(=O)C1=C(O)C(=O)N(c2ccc(S(N)(=O)=O)cc2)C1c1ccc(Cl)cc1 (stereo unspecified) | -0.2 | -38.3* | -4.5 | 4.6 | -0.3
O=C(NC1CC(=O)N(c2ccc(Cl)cc2)C1)C1CCCCC1 (stereo unspecified) | -3.5 | . | . | . | -1.0
Cc1cc(OCc2cc(C(=O)NCc3csc(C(C)C)n3)no2)cc(C)c1Cl | 70.8* | -40.8* | 3.2 | 13.4 | 5.7
CC1(C)Cc2cccc(OCC(=O)NCc3ccccc3F)c2O1 | 2.5 | -35.4* | ? | 1.2 | 0.1
COc1ccc(-c2cc(=O)c3cc(O)ccc3o2)cc1 | -2.0 | -33.6* | -0.2 | 7.1 | -2.2
O=C(N/N=C/c1cccnc1)c1cc(-c2ccccc2Cl)nc2ccccc12 | -0.7 | -39.9* | 15.3 | 13.8 | -0.8
Cc1cccc(C(=O)NC(NCc2ccco2)C(Cl)(Cl)Cl)c1 (stereo unspecified) | 4.1 | -1.3 | 3.7 | 9.3 | -7.6
Cc1ccc(C)c(N(C)C(=O)Cc2c(C(=O)O)[nH]c3ccc(Cl)cc23)c1 | 1.6 | -4.3 | . | . | -0.1
O=C(NCCc1ccccc1)c1ccc(CSc2nc3ccncc3n2Cc2cccc(F)c2)cc1 | 58.6* | -35.1* | . | . | 7.4
COc1ccc(C(=S)N2CCN(c3cccc(Cl)c3)CC2)cc1 | 2.1 | -33.4*! | 2.6 | -1.6 | -1.9
COc1cccc(OCc2cc(C(=O)N(C)C3CC(C)(C)NC(C)(C)C3)no2)c1 | 10.8 | 9.3 | -3.8 | -3.0 | 1.3
COc1cccc(C(=O)Nc2ccc3nc(SCC(=O)N4CCc5ccccc54)sc3c2)c1 | 8.0 | -38.0* | . | . | -2.3
O=C(CN1CCN(Cc2ccccc2F)C1=O)NC1CCCC1 | 10.9 | -30.1* | -2.9 | 2.6 | -2.1
Cc1ccc(N(CC(=O)Nc2ccc(F)cc2F)S(=O)(=O)c2cccs2)cc1 | 8.2 | -8.7 | . | . | -0.3
CCN(CC)c1ccc(/C=C/C(=O)c2ccc(Br)cc2)cc1 | 425.5* | -67.4* | 122.8* | 4.2 | -7.7
O=C(COC(=O)C1C2CC3OC(=O)C1C3C2)Nc1ccc(Br)cc1 (stereo unspecified) | 32.6* | 7.5 | -1.3 | 8.6 | .
CC(Sc1nnnn1-c1ccccc1)C(=O)Nc1ccc(N2CCN(C)CC2)cc1 (stereo unspecified) | 10.1 | -37.4* | -2.3 | 5.1 | -13.5
O=C(c1cc(-c2cccs2)on1)N1CCN(c2ccc(F)cc2)CC1 | 1.2 | -17.1 | 4.5 | 16.1 | -7.5
CC(C)C(NC(=O)c1ccc(F)cc1)C(=O)N1CCC1 (stereo unspecified) | 0.0 | -37.3* | -1.2 | 5.3 | -6.7
OCCN1CCN(CC/C=C2/c3ccccc3Sc3ccc(C(F)(F)F)cc32)CC1 | 23.5 | -88.2* | 1.5 | 2.3 | -3.2
COc1cc(CNCCCN2CCOCC2)cc(Br)c1OCc1ccc(Cl)cc1 | 71.7* | . | 14.5 | 0.1 | -7.3
Cc1ccc(CNC(=O)CSc2c(C(C)C)cnc3c2c(=O)n(C)c(=O)n3C)cc1 | 2.4 | 6.8 | . | . | 5.1
COc1ccc(-c2nc(CNS(=O)(=O)c3ccc(F)cc3)cs2)cc1 | 23.6 | -32.2* | . | . | -0.8
